Data on eight compounds can be found in PubChem BioAssay (EPA / NIEHS).

Each structure is given as a SMILES string. Inconclusive results are not listed. The source made the active and inactive calls. Rule for the calls, unless noted: active = hit-call score of the fitted dose curve at least 0.9, where 1 is the maximum; inactive = score below 0.9.

The nature of assay [1]: ATG_PBREM_CIS: Attagene CIS-FACTORIAL HepG2 Assay for human Phenobarbital-responsive Enhancer Module (PBREM) (AID 2282955). The note with it: HepG2 PBREM cis-reporter, Attagene multiplexed transcription; actives raise or lower the signal. In a few lines: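 After a 24 h incubation with test chemical, transfected HepG2 cells yield total RNA; reporter-specific RT-PCR products are fluorescently labelled, HpaI-digested and resolved by capillary electrophoresis against ROX size standards.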

Assay [2] deals with Paired box protein Pax-6 (Homo sapiens) (UniProt P26367). Briefly: ATG_Pax6_CIS: Attagene CIS-FACTORIAL HepG2 Assay for human Paired Box 6 (PAX6) (AID 2282956). The note with it: HepG2 CIS-FACTORIAL PAX6 reporter transcription, RNA readout; actives raise or lower the signal. The gist of the method:
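Readout: reporter transcript fluorescence after RT-PCR and capillary electrophoresis. Cells: HepG2, transiently transfected with cis-regulated MRTUs. Exposure 24 h. Gain or loss of signal fitted bidirectionally relative to DMSO.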

The nature of assay [3]: ATG_PXRE_CIS: Attagene CIS-FACTORIAL HepG2 Assay for human Pregnane X Receptor Element (PXRE) (AID 2282957). The note with it: HepG2 Attagene CIS-FACTORIAL PXRE reporter, mRNA; actives raise or lower the signal. The gist of the method:
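Using HepG2 transfected with multiple reporter transcription units, endogenous factor-driven transcription was scored as reporter mRNA after 24 h exposure.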

A short description of assay [4]: ATG_PPRE_CIS: Attagene CIS-FACTORIAL HepG2 Assay for human Peroxisome Proliferator-activated Response Element (PPRE) (AID 2282958). The note with it: HepG2 PPRE cis-element reporter, Attagene transcription factor profiling; actives raise or lower the signal. In a few lines: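 Multiplexed reporter transcription units under cis-regulatory promoters were transfected into HepG2 cells to capture endogenous factor activity. A 24 h incubation preceded RNA isolation and fluorescent RT-PCR fragment analysis.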

Assay [5] in a line: ATG_RORE_CIS: Attagene CIS-FACTORIAL HepG2 Assay for human RAR-related Orphan Receptor Element (RORE) (AID 2282959). As to conditions: HepG2 Attagene cis-factorial RORE reporter, mRNA; actives raise or lower the signal. In a few lines:
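Fluorescence intensity of reporter-specific cDNA fragments, separated by capillary electrophoresis, gives the signal. Source: HepG2 liver cells transiently transfected with cis-element reporters and exposed 24 h; DMSO-normalized bidirectional fit.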

A short description of assay [6]: ATG_Sox_CIS: Attagene CIS-FACTORIAL HepG2 Assay for human SRY-box transcription factor (SOX) (AID 2282960). The note with it: HepG2 Attagene cis-factorial SOX reporter, mRNA; actives raise or lower the signal. In a few lines:
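After 24 h of chemical treatment, transfected HepG2 reporter cells are lysed for total RNA. Transcript levels come from RT-PCR with labelled primer extension and capillary electrophoresis, analysed bidirectionally versus DMSO.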

The target in assay [7] is Transcription factor Sp1 (Homo sapiens) (UniProt P08047). The assay can be described thus: ATG_Sp1_CIS: Attagene CIS-FACTORIAL HepG2 Assay for human Specificity Protein 1 (Sp1) (AID 2282961). As to conditions: HepG2 Sp1 cis-reporter transcription, actives raise or lower the signal. The gist of the method: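 Sp1-driven reporter mRNA, read as capillary electrophoresis fluorescence after RT-PCR, in transiently transfected HepG2 cells dosed for 24 h; signal change in either direction relative to DMSO.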

Assay [8] has as its target Signal transducer and activator of transcription 3 (Homo sapiens) (UniProt P40763). Briefly: ATG_STAT3_CIS: Attagene CIS-FACTORIAL HepG2 Assay for human Signal Transducer and Activator of Transcription 3 (STAT3) (AID 2282963). The note with it: HepG2, Attagene cis-factorial STAT3 reporter transcription; actives raise or lower the signal. In a few lines:
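Readout: fluorescent reporter mRNA fragments resolved by capillary electrophoresis. Setup: HepG2 transfected with MRTUs reporting endogenous transcription-factor activity, dosed 24 h. Gain or loss of signal fitted bidirectionally against DMSO control.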

Assay [9] is described as follows: ATG_TA_CIS: Attagene CIS-FACTORIAL HepG2 Assay for human TA Basal Promoter (AID 2282964). The note with it: HepG2 Attagene CIS-factorial TA basal promoter reporter; actives raise or lower the signal. The gist of the method: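 Steps: transfect HepG2 with MRTUs; dose 24 h; isolate RNA, DNase-treat, reverse-transcribe; PCR and FAM-label reporter cDNA; digest with HpaI 2h at 37 C; run capillary electrophoresis. Activity fitted both directions against DMSO.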

Assay [10] in a line: ATG_TCF_b_cat_CIS: Attagene CIS-FACTORIAL HepG2 Assay for human T-Cell-Factor with beta-catenin (TCF/b-cat) (AID 2282965). As to conditions: HepG2 TCF/beta-catenin cis-reporter transcription, actives raise or lower the signal. The gist of the method: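 Cells of the HepG2 line carry transiently transfected reporter units whose promoters respond to endogenous factors. Twenty-four hours post-dosing, reporter mRNA induction is measured by fluorescent RT-PCR and capillary electrophoresis, with DMSO as baseline.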

The nature of assay [11]: ATG_TAL_CIS: Attagene CIS-FACTORIAL HepG2 Assay for human TAL Basal Promoter (AID 2282966).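 Note: background control endpoint measuring basal TAL promoter reporter mRNA not a specific factor.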 The note with it: HepG2 Attagene cis-factorial TAL promoter reporter; actives raise or lower the signal. In a few lines:
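After 24 hours of chemical exposure, transfected HepG2 cells yielded RNA that was converted to 6-FAM-labelled, HpaI-digested reporter fragments for capillary electrophoresis. Values derive from bidirectional fitting against DMSO controls.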

Assay [12] can be described thus: ATG_TGFb_CIS: Attagene CIS-FACTORIAL HepG2 Assay for human Transforming Growth Factor (TGF) (AID 2282967). As to conditions: HepG2 Attagene CIS TGFb reporter, mRNA transcription; actives raise or lower the signal. The gist of the method:
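Cells were dosed for 24 hours, after which total RNA was reverse-transcribed and reporter sequences amplified, labeled and sized by capillary electrophoresis. Activity was fitted in both directions against DMSO.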

Assay [13] in a line: ATG_VDRE_CIS: Attagene CIS-FACTORIAL HepG2 Assay for human Vitamin D Receptor Element (VDRE) (AID 2282968). The note with it: HepG2 VDRE cis-reporter transcription, actives raise or lower the signal. The gist of the method:
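Transient MRTU transfection of HepG2, 24 h compound exposure. Readout: reporter transcripts via RT-PCR and capillary electrophoresis, fluorescence. Bidirectional fit vs DMSO.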

For assay [14], the target named is Nuclear receptor subfamily 1 group I member 3 (Homo sapiens) (UniProt Q14994). Briefly: ATG_CAR_TRANS: Attagene TRANS-FACTORIAL HepG2 Assay for human Constitutive Androstane Receptor (CAR) (AID 2282969; active = hit-call score of the fitted dose curve at least 0.9, where 1 is the maximum;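 note: activators raise reporter mRNA above DMSO so AC50 marks induction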). As to conditions: HepG2 Attagene TRANS-FACTORIAL CAR reporter. In a few lines: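 Transiently transfected HepG2, multiplex TRANS reporters (CAR-Gal4 chimera driving GAL4-UAS reporter). 24 h dosing. Readout: reporter transcript by RT-PCR + capillary electrophoresis, fluorescence intensity; positive direction vs DMSO.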

Assay [15] concerns the target Estrogen receptor (Homo sapiens) (UniProt P03372). The assay can be described thus: ATG_ERa_TRANS: Attagene TRANS-FACTORIAL HepG2 Assay for human Estrogen Receptor alpha (ERa) (AID 2282970; active = hit-call score of the fitted dose curve at least 0.9, where 1 is the maximum). As to conditions: HepG2 Attagene TRANS ERa GAL4 reporter, mRNA. In a few lines:
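Liver-derived HepG2 cells expressing chimeric nuclear receptor-Gal4 proteins from transient transfection were exposed for 24 hours. Gain of reporter mRNA signal versus DMSO, read by capillary electrophoresis of FAM-labelled PCR products, was recorded.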

Assay [16] addresses Steroid hormone receptor ERR1 (Homo sapiens) (UniProt P11474). The assay can be described thus: ATG_ERRa_TRANS: Attagene TRANS-FACTORIAL HepG2 Assay for human Estrogen-Related Receptor alpha (ERRa) (AID 2282971; active = hit-call score of the fitted dose curve at least 0.9, where 1 is the maximum). The note with it: HepG2 Attagene TRANS reporter, ERRa transactivation. The gist of the method:
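Reporter transcript induction was quantified by RT-PCR and capillary electrophoresis of FAM-labelled, HpaI-cut products after 24 h treatment of HepG2 cells carrying transiently transfected GAL4-UAS reporter units and an exogenous ERRa-Gal4 fusion; activity scored as increase over DMSO.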

Assay [17] deals with X-box-binding protein 1 (Homo sapiens) (UniProt P17861). The assay can be described thus: ATG_Xbp1_CIS: Attagene CIS-FACTORIAL HepG2 Assay for human X-box Binding Protein 1 (XBP1) (AID 2282972). The note with it: HepG2 XBP1 cis-element reporter, Attagene multiplex; actives raise or lower the signal. In a few lines:
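Read-out: fluorescent reporter mRNA fragments resolved by capillary electrophoresis after RT-PCR. Human HepG2 liver cells carried transfected cis-promoter reporter units and were exposed to chemicals for 24 hours. Gain or loss of signal fitted relative to DMSO baseline.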

Assay [18] can be described thus: ATG_M_19_TRANS: Attagene TRANS-FACTORIAL HepG2 Assay for M19 Transcription Factor (Internal Marker) (AID 2282974; active = hit-call score of the fitted dose curve at least 0.9, where 1 is the maximum). As to conditions: HepG2 Attagene TRANS-FACTORIAL M19 internal marker reporter. The gist of the method:
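Measured here: internal-marker reporter transcript from HepG2 cells transfected with MRTUs, harvested at 24 h. cDNA PCR products were 6-FAM labelled by primer extension, cut with HpaI for 2 h at 37 C, and resolved by CE.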

Assay [19] in a line: ATG_SREBP_CIS: Attagene CIS-FACTORIAL HepG2 Assay for human Sterol Regulatory Element Binding (SREBP) (AID 2282962). As to conditions: HepG2 Attagene cis-factorial SREBP reporter, mRNA; actives raise or lower the signal. In a few lines: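 Readout: fluorescent reporter-transcript peaks resolved by capillary electrophoresis after RT-PCR. Cells were human HepG2 carrying transfected cis-promoter reporter constructs, dosed for 24 h. Gain or loss of signal was fitted against DMSO controls.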

X-box-binding protein 1 (Homo sapiens), sequence (P17861 whole entry, looked up, the tested form may be a part): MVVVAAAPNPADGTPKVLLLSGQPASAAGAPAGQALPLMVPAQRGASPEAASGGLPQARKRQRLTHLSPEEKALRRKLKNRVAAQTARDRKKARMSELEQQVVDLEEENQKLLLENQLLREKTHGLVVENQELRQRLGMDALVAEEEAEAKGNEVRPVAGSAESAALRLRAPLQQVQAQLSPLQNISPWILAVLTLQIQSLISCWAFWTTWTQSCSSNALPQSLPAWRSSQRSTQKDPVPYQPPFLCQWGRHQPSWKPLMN
Nuclear receptor subfamily 1 group I member 3 (Homo sapiens), sequence (Q14994 whole entry, looked up, the tested form may be a part): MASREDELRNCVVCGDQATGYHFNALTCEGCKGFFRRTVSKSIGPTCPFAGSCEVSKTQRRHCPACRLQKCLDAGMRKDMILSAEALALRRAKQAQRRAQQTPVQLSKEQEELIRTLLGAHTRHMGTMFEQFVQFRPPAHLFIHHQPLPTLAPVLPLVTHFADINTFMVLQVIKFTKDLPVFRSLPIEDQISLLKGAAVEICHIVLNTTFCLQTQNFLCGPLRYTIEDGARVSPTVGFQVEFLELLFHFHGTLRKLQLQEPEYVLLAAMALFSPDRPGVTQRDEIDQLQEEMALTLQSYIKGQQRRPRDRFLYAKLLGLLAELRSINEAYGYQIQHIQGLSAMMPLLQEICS
Estrogen receptor (Homo sapiens), sequence (P03372 whole entry, looked up, the tested form may be a part): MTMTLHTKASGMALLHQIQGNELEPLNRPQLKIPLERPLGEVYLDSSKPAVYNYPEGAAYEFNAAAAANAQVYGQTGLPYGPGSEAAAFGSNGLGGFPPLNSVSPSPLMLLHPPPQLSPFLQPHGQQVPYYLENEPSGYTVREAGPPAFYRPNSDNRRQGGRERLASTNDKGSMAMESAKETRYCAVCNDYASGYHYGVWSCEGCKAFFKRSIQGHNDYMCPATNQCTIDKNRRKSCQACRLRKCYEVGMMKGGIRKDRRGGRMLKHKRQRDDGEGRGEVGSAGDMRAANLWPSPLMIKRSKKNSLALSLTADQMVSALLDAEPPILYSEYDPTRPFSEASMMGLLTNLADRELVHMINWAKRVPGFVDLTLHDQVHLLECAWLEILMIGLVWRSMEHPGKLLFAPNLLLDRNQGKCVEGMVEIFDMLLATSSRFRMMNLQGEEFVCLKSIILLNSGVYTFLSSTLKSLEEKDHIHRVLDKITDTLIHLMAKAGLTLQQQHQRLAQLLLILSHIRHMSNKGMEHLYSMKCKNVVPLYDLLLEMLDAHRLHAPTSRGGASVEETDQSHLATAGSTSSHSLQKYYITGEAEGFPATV
Steroid hormone receptor ERR1 (Homo sapiens), sequence (P11474 whole entry, looked up, the tested form may be a part): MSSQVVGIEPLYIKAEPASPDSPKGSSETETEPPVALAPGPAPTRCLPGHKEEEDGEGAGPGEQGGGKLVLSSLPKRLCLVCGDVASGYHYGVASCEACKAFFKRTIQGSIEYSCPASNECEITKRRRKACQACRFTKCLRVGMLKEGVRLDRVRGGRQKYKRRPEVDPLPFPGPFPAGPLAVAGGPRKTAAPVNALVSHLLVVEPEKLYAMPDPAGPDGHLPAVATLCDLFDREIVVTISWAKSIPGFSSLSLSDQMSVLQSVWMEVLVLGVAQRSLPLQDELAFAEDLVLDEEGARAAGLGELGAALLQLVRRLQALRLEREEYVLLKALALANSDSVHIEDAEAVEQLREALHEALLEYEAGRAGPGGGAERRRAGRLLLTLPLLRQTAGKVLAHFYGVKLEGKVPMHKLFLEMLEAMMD
Paired box protein Pax-6 (Homo sapiens), sequence (P26367 whole entry, looked up): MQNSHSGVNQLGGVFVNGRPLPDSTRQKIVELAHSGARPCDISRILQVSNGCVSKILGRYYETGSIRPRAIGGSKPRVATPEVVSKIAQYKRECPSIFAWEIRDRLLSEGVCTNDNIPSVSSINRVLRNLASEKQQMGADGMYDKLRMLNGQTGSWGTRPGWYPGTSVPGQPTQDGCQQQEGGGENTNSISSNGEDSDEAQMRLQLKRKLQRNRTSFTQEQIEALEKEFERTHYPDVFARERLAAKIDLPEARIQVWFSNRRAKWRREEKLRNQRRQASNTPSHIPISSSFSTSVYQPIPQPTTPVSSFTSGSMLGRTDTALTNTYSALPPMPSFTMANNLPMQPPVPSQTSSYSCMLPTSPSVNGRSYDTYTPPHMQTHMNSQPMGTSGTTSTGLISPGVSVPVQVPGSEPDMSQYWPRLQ
Transcription factor Sp1 (Homo sapiens), sequence (P08047 whole entry, looked up): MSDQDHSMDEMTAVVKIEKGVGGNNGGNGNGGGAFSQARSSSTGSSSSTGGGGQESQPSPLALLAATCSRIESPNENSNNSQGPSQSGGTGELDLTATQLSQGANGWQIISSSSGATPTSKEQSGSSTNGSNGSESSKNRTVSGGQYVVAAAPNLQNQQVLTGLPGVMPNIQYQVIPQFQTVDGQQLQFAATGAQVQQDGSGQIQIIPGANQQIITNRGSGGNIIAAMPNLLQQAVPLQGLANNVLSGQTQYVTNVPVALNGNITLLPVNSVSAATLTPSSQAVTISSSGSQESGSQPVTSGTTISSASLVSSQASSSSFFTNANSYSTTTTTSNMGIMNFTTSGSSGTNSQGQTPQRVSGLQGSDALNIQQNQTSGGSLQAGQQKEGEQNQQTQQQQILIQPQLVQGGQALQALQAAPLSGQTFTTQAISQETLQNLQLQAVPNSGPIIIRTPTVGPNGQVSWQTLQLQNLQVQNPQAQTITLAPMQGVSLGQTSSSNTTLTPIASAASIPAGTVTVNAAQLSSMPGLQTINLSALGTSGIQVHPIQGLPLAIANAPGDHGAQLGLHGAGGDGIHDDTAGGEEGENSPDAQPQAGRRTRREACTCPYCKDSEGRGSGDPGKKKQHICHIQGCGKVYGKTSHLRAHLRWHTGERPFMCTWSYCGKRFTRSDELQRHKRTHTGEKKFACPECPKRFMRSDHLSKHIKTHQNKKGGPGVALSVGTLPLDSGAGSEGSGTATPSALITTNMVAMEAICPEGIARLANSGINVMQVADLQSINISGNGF
Signal transducer and activator of transcription 3 (Homo sapiens), sequence (P40763 whole entry, looked up, the tested form may be a part): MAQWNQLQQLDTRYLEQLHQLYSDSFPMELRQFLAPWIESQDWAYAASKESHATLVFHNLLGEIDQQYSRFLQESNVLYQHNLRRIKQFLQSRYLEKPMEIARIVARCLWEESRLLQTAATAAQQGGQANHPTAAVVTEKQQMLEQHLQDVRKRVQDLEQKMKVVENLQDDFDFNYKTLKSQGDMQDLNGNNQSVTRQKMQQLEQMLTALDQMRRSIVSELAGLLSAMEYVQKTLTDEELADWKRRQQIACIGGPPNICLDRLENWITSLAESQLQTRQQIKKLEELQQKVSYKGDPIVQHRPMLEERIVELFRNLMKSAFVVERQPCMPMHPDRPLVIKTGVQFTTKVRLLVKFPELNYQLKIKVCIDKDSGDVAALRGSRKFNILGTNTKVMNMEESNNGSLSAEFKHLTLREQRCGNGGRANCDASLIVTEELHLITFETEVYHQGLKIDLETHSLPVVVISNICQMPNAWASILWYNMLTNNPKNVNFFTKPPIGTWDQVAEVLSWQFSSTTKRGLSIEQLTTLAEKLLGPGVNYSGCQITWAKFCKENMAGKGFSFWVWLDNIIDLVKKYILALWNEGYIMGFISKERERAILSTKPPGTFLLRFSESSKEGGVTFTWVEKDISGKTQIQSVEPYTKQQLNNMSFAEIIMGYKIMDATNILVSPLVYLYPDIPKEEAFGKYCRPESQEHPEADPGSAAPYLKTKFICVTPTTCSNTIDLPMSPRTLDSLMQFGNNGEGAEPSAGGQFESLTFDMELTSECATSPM

Broadly, the AC50 is the midpoint of the concentration-response curve, whichever way the signal moves. On to `COCC(=O)N(c1c(C)cccc1C)C(C)C(=O)OC` (centres undefined), for which the result in assay [1], in assay [2], in assay [4], in [5], in assay [6] and in assay [7] was inactive. Further, the compound was classed as inactive in assay [8], in [9], in assay [10], in assay [11], in assay [12] and in assay [13]. The outcome in assay [14], in assay [15], in assay [16], in [17] and in assay [18] was inactive. Besides, the AC50 in assay [3] was 9.28 µM (active).

`Cc1cc(C)nc(Nc2ccccc2)n1`: the AC50 in [1] was 50 µM (active); in [4], 16.7 µM (active); in assay [13], 14.9 µM (active). For the same compound, the call in [2], in assay [3], in assay [5], in assay [6], in assay [7] and in assay [8] was inactive. Moreover, the compound was called inactive in assay [9], in assay [10], in assay [11], in assay [12], in assay [14] and in assay [16]. Also, in assay [17], the compound was classed as inactive.

In the case of `Cc1ccc(N=CN(C)C=Nc2ccc(C)cc2C)c(C)c1`, the outcome in assay [1], in assay [2], in assay [3], in assay [5], in assay [6] and in assay [7] was inactive. In addition, the outcome in [8], in assay [9], in assay [10], in [11], in assay [12] and in [13] was inactive. The result in [14] and in assay [17] was inactive.

For the compound `CCCCC(C#N)(Cn1cncn1)c1ccc(Cl)cc1` (centres undefined), the result in assay [1], in assay [2], in assay [4], in [5], in assay [6] and in assay [7] was inactive. In addition, the result in [8], in assay [9], in assay [10], in assay [11], in [12] and in assay [14] was inactive. Also, the call in [15], in assay [16] and in assay [17] was inactive. Also, the AC50 was 13.8 µM (active) in [3] and 12.6 µM (active) in assay [19].

For `Clc1nc(Cl)nc(Nc2ccccc2Cl)n1`, the result in [2], in assay [5], in assay [6], in assay [7], in [19] and in [8] was inactive. The outcome in assay [9], in assay [10], in [11], in [12], in assay [13] and in assay [17] was inactive. Further, the result in [18] was inactive. Besides, the concentration at half-maximal activity (AC50) in [3] is 39.7 µM (active); in assay [4] it was 18.7 µM (active).

Turning to `CC(C)C1(C)N=C(c2ncccc2C(=O)O)NC1=O` (centres undefined), the outcome in assay [1], in [2], in assay [3], in [4], in assay [5] and in assay [6] was inactive. Also, the outcome in assay [7], in assay [8], in assay [9], in assay [10], in assay [11] and in assay [12] was inactive. Also, the call in assay [13], in assay [14], in assay [17] and in assay [18] was inactive.

With `CCSC(=O)N1CCCCCC1`, the outcome in assay [2], in [4], in [5], in assay [6], in [7] and in [19] was inactive. In addition, the result in [8], in [9], in [10], in assay [11], in assay [12] and in [13] was inactive. The compound was classed as inactive in assay [14], in assay [15], in assay [16], in assay [17] and in assay [18]. For the same compound, in [3], the AC50 is 15.9 µM (active).

As for `N#Cc1c(Cl)cccc1Cl`, the outcome in [1], in [2], in assay [4], in assay [5], in assay [6] and in [7] was inactive. The outcome in assay [8], in assay [9], in assay [10], in [11], in [12] and in [14] was inactive. Moreover, the outcome in assay [17] and in [18] was inactive. Also, the AC50 in assay [3] is 21.6 µM (active).
